Test results published in PubChem BioAssay AID652233 (Johns Hopkins Ion Channel Center, 2013).
The whole screen tested about 2,300 compounds, of which fewer than 10 were called active.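 Rule for the calls: active = yellow fluorescent protein signal ratio exceeding the buffer control mean by over 5 SD of those controls; inactive = the rest.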 These entries were drawn from the full list.

Test: iodide YFP quench changes in parental YFP-HEK293, counter-screen for TMEM16A inhibitor project, cell-based (AID 652233);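 note: ratio is mean of duplicate wells from kinetic YFP trace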
Details: ionomycin, at 10 µM

| Structure (SMILES) | YFP ratio F(max-min)/F0 |
| --- | --- |
| Cc1nc2ccccc2cc1OCc1ccc(F)cc1 | -0.66 (inactive) |
| CCCCNC(=O)CSc1nc2n[nH]c(C)c2c(=N)n1-c1cccc(Cl)c1C | -0.786 (inactive) |
| c1ccc(-c2nnc(SCc3nc4ccccc4[nH]3)o2)cc1 | -1.02 (inactive) |
| COc1ccc(OCC(=O)NCCc2ccc(S(N)(=O)=O)cc2)cc1 | -0.874 (inactive) |
| COc1ccc(S(=O)(=O)NCCCCOc2ccc(Cl)cc2)cc1 | -1.14 (inactive) |
| O=C(CNCCC1=CCCCC1)Nc1ccccc1N1CCCCCC1 | -1.09 (inactive) |
| CN(c1cccc(NC(=O)c2ccc(CN3CCc4ccccc4C3)cc2)c1)S(C)(=O)=O | -0.916 (inactive) |
| Cc1ccc(-n2ncc3c(N4CCN(c5ccc(F)cc5)CC4)ncnc32)c(C)c1 | -0.733 (inactive) |
| CCCCCc1ccc(-c2ccc(C(=O)O)cc2)nc1 | -0.857 (inactive) |
| O=C(Nc1cccc(S(=O)(=O)Nc2ccc(Cl)cc2)c1)c1ccc2c(c1)OCCO2 | -1.08 (inactive) |
| S=C(NCc1ccc(Cl)cc1)NC12CC3CC(CC(C3)C1)C2 | -1.22 (inactive) |
| Cc1nc(C)c(-c2csc(NCCc3ccccc3)n2)s1 | -0.901 (inactive) |
| Cc1cc(C)cc(NS(=O)(=O)c2ccc(Oc3ncc(C(F)(F)F)cc3Cl)cc2)c1 | -0.961 (inactive) |
| N#Cc1nc(COc2ccc(-c3ccccc3)cc2)oc1NCc1cccnc1 | -0.991 (inactive) |
| Cn1c(=O)n(C)c2cc(S(=O)(=O)N3CCCc4ccccc43)ccc21 | -1.35 (inactive) |
| COc1ccc(CNc2nnnn2C)cc1 | -0.894 (inactive) |
| O=C1c2ccccc2C(Nc2ccc3c(c2)OCCO3)N1Cc1ccco1 (centres undefined) | -0.965 (inactive) |
| O=C(COC(=O)CCc1c[nH]c(=O)[nH]1)Nc1ccccc1Cl | -0.772 (inactive) |
| N#CC1=C(SCc2ccccc2)NC(=O)C(C#N)C12CCCC2 (centres undefined) | -0.894 (inactive) |
| O=C(COc1ccccc1)NCc1ccc2c(c1)OCO2 | -1.01 (inactive) |

| Structure (SMILES) | YFP ratio F(max-min)/F0 |
| --- | --- |
| S=C(NCc1cccs1)Nc1ccc(Cl)cc1 | -1.2 (inactive) |
| Cc1ccc(C)c(N2CCN(S(=O)(=O)c3ccc4c(c3)oc(=O)n4C)CC2)c1 | -1.24 (inactive) |
| Cc1cc(C=O)c(C)n1-c1ccc(NC2CCCCC2)c([N+](=O)[O-])c1 | -0.94 (inactive) |
| CC(=O)c1c(C)[nH]c(C(=O)COC(=O)c2cccc(S(=O)(=O)N(C)c3ccccc3)c2)c1C | -1.08 (inactive) |
| O=C(Nc1nc(-c2ccc3c(c2)OCO3)cs1)c1ccncc1 | -0.891 (inactive) |
| CC(NC(=O)c1ccco1)C(=O)Nc1nc(-c2ccccn2)cs1 (centres undefined) | -1.13 (inactive) |
| Cc1ccc(N2C(=O)S/C(=C/c3cn(C)c4ccccc34)C2=O)cc1 | -0.76 (inactive) |
| COc1ccc(CN(C)C(=O)CC(c2ccccc2)c2ccccc2)cc1 | -1.04 (inactive) |
| CCOC(=O)N1CCN(C(=O)c2ccc3c(c2)N(Cc2ccc(C)cc2)CCS3)CC1 | -1.18 (inactive) |
| Cc1noc(C)c1COC(=O)c1cc2ccccc2cc1O | -0.996 (inactive) |
| COc1ccc2[nH]cc(/C=C(/C#N)S(=O)(=O)c3ccccc3)c2c1 | -1.14 (inactive) |
| O=C(N/N=C/c1cc(Cl)cc([N+](=O)[O-])c1O)C(O)(c1ccccc1)c1ccccc1 | -0.984 (inactive) |
| Cc1ccc2c(c1)N(S(=O)(=O)c1cc(-c3cc(C)no3)ccc1C)CCO2 | -0.714 (inactive) |
| COc1ccc(CCC(=O)c2ccc(OC)cc2)cc1 | -1.35 (inactive) |
| Cc1ccc(-c2noc(CSc3nnnn3-c3ccccc3)n2)cc1 | -0.963 (inactive) |
| CC(C)(C)C(=O)/C(C#N)=C/c1ccc(O)cc1 | -1.08 (inactive) |
| COC(=O)c1ccc(COC(=O)c2c(C)nn(Cc3ccccc3Cl)c2Cl)o1 | -1.29 (inactive) |
| CC1=NN(c2cccc(Cl)c2)C(=O)C12CC(C)=C(C)CS2 (centres undefined) | -1.3 (inactive) |
| CCOC(=O)c1cccc(NC(=O)CCn2nnc3ccccc32)c1 | -1.02 (inactive) |
| C=C(C)Cn1c(C)cc(C)c(S(=O)(=O)c2ccccc2C)c1=O | -0.995 (inactive) |

| Structure (SMILES) | YFP ratio F(max-min)/F0 |
| --- | --- |
| Cc1nc2c(C(=O)NCc3ccc4c(c3)OCO4)c[nH]n2c(=O)c1Cc1ccccc1F | -1.21 (inactive) |
| COC(=O)c1ccc(NC(=O)c2ccccc2NS(=O)(=O)c2ccccc2)cc1 | -0.979 (inactive) |
| O=C(NC(=S)Nc1ccccc1C(=O)O)c1ccc(-c2ccc(Br)cc2)o1 | -1.06 (inactive) |
| CN1c2ccc(C=O)c3c(C=O)ccc(c23)N(C)C1(C)C | -1 (inactive) |
| Cc1ccccc1-n1nnnc1SCCCC(=O)c1ccc(F)cc1 | -1.2 (inactive) |
| Cc1ccc(F)cc1NC(=O)Cc1nn(C)c(=O)c2ccccc12 | -1.06 (inactive) |
| CC(C)CNC(=S)NNC(=O)c1nn(C)cc1Cl | -0.979 (inactive) |
| Cc1ccc(-n2[nH]c(C)c(/C=N/N3C(=O)c4cccc5cccc(c45)C3=O)c2=O)cc1 | -0.991 (inactive) |
| Cc1nc(SCC(=O)N2CCc3ccccc3C2)c2c(C)c(C)sc2n1 | -1.07 (inactive) |
| CSc1nsc(NC(=O)Nc2ccccc2)n1 | -0.839 (inactive) |
| CCOC(=O)N1CC=C2C(C#N)=C(N)C(C#N)(C#N)[C@H](c3cccs3)[C@H]2C1 | -1.01 (inactive) |
| CCC(=O)Nc1ccc2nc(C)n(Cc3ccccc3Cl)c(=O)c2c1 | -1.04 (inactive) |
| Cc1cccc(N=Nc2c(O)[nH]c3ccc(F)cc23)c1 | -0.957 (inactive) |
| COc1cccc(CNS(=O)(=O)c2ccc3c(c2)CC(C)N3C(=O)C2CCC2)c1 (centres undefined) | -1.01 (inactive) |
| C=CCn1c(SCC(=O)Nc2nc3ccccc3s2)nnc1-c1ccccc1O | -1.05 (inactive) |
| Fc1ccc(CSc2nnc(-c3cc4c(s3)-c3ccccc3CC4)o2)cc1 | -0.984 (inactive) |
| O=C(CSCc1ccc(Cl)cc1)N1CCN(Cc2ccc3c(c2)OCO3)CC1 | -1.19 (inactive) |
| CSc1cccc(NC(=S)N(C(C)C)C(C)c2ccccn2)c1 (centres undefined) | -0.907 (inactive) |
| CCCCn1ccnc1C(=O)c1cccc(S(=O)(=O)N2c3ccccc3CC2C)c1 (centres undefined) | -1.39 (inactive) |
